Values joined by “and” are separate entries in the source; they are usually repeats but may differ in a detail not shown here. Equal entries are not always repeated. Records with an inconclusive call do not appear. A number with no mark means an inactive call. Active and inactive are the calls of the source. Calls come from the whole dose curve; as a rule, active = well fitted inhibition curve with a large enough effect; inconclusive = small, poorly fitted or top-dose-only effect; inactive = flat fitted curve, though single readings scatter.
Assay: P-glycoprotein substrates identified in KB-8-5-11 adenocarcinoma cell line, qHTS therapeutic library screen (AID 1346987); note: nearly all actives have a fitted effect of over 65% in size
Details: KB-8-5-11 (P-gp overexpressing) viability, CellTiter-Glo, 72 h; series mostly up to 44.5 µM; activity change, negative = cytotoxicity: at the top concentration
How it was run: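 In this qHTS, P-gp-rich KB-8-5-11 cells received library compounds across a concentration range. Viability was quantified by luminescence after 72 h at 37 degree C.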
% is set by controls: 0 for no effect and ±100 for the full control effect; potency is the fitted concentration of half-maximal effect.

SMILES | activity change, negative = cytotoxicity | Potency | outcome
CS(=O)(=O)NC(=O)CCC/C=C\C[C@H]1C(=O)C[C@@H](O)[C@@H]1/C=C/[C@H](O)COc1ccccc1 | 9.18% |  | 
C=C1CCCC2(C)CCC(C(C)(C)OC3OC(C)C(O)C(O)C3OC(=O)/C(C)=C\C)CC12 (stereo unspecified) | -27.1% [at 17.3 µM] |  | 
O=C(CCCN1CCC(n2c(=S)[nH]c3ccccc32)CC1)c1ccc(F)cc1 |  | 9.2 µM (active) | 
C1=C/COCc2cc(ccc2OCCN2CCCC2)Nc2nccc(n2)-c2cccc(c2)COC/1 |  | 4.61 µM (active) and 7.31 µM (active) | 
CCCN1CCC=C(c2cc(-c3ccc(C)cc3)no2)C1 | -4.34% |  | 
C=C1/C(=C/C=C2\CCC[C@@]3(C)C2CCC3[C@H](C)/C=C/[C@@H](O)C2CC2)C[C@@H](O)C[C@@H]1O (stereo partly specified) | -13.4% |  | 
C=C(C)C(=O)O[C@H]1[C@H]2C(=C)C(=O)O[C@@H]2/C=C(\CO)CC/C=C(/C=O)[C@@H]1O | 9.69% |  | 
O=C(O)c1cccc(/C=C2/C[C@@H]3[C@@H](/C=C/[C@@H](O)C4CCCCC4)[C@H](O)C[C@@H]3O2)c1 | -6.44% |  | 
C[N+](C)(CCCCCC[N+](C)(C)C1c2ccccc2-c2ccccc21)C1c2ccccc2-c2ccccc21 | 9.26% |  | 
COc1ccccc1N1CCN(CC(C(=O)NC(C)(C)C)c2ccccc2)CC1 (stereo unspecified) | -2.02% |  | 
Fc1ccc(-c2nc(C3CCNCC3)sc2-c2ccnc(NC3CC3)n2)cc1 |  | 13 µM (active) | 
O=C(Nc1ccc(CN2CCOCC2)cc1)c1ccc(-c2cccc(Cl)c2)o1 |  | 16.4 µM (active) | 
COC(=O)/C=C/C=C/C(=O)OC1C=C2COC(=O)C2(O)C2(C)CCCC(C)(C)C12 (stereo unspecified) | 3.63% [at 17.3 µM] |  | 
Nc1nc(O)c(C2=C3C(=Nc4ccccc43)C(=O)NCC2)[nH]1 |  |  | inactive
COc1cc2c(cc1OC)CN(C(=O)/C=C/c1c(-c3ccccc3)n(C)c3ncccc13)CC2 |  | 20.6 µM (active) | 
S=C(c1ccc(-c2ccc(Cl)c(Cl)c2)o1)N1CCCCC1 | -10.6% |  | 
CC(C)(Cc1ccccc1)NCC(O)c1ccc(O)c(NS(C)(=O)=O)c1 (stereo unspecified) | -0.935% |  | 
CC(C(=O)O)c1ccc(C2CCCCC2)c2ccccc12 (stereo unspecified) | 9.78% |  | 
COc1cc(-c2cn(C3CCc4c(F)cccc4N(CC(F)(F)F)C3=O)nn2)ccc1-n1cnc(C)c1 (stereo unspecified) | -14% |  | 
O=P(O)(O)OC(Cn1cncn1)(Cn1cncn1)c1ccc(F)cc1F | 9.23% |  | 
C=C1C(=O)OC2/C=C(\C)CC/C=C(\C)CC(OC(C)=O)C12 (stereo unspecified) | -23.1% |  | 
C[C@H](CSC(=O)c1ccccc1)C(=O)N1C[C@@H](Sc2ccccc2)C[C@H]1C(=O)O | 8.82% |  | 
O=C(NNc1nc2cc(F)ccc2n2cccc12)c1cnccn1 |  | 2.31 µM (active) | 
O=C(Nc1cccc2cccnc12)c1ccc(N2C(=O)[C@@H]3C4C=CC(C4)[C@@H]3C2=O)cc1 | -24.1% |  | 
CC[C@@H](C)[C@@H]1OC2(C=C[C@H]1C)C[C@@H]1C[C@H](C/C=C(\C)[C@H](O[C@H]3C[C@H](OC)[C@H](O[C@H]4C[C@H](OC)[C@H](NC(C)=O)[C@H](C)O4)[C@H](C)O3)[C@H](C)/C=C/C=C3\CO[C@H]4[C@H](O)C(C)=C[C@@H](C(=O)O1)[C@@]34O)O2 (stereo partly specified) |  | 10.1 µM (active) | 
CCOC(=O)c1cnn(-c2ccccc2)c1NC(=O)c1cc2nc(-c3ccco3)cc(C(F)(F)Cl)n2n1 | -0.285% |  | 

— PubChem BioAssay (NCATS)
